Assay results from PubChem BioAssay (Tox21).
Results filed as inconclusive are left out. Activity calls are given as the source filed them. Unless noted, calls come from the whole dose curve.

Columns and labels:
[1] = Nuclear factor erythroid 2-related factor 2/antioxidant responsive element (Nrf2/ARE) small molecule agonists: qHTS cell viability counter screen in human keratinocytes (AID 1919968; active = well fitted curve in the direction sought with a large enough effect in the repeat runs; an effect the other way counts as inactive or inconclusive; note: nearly all actives have a fitted effect of over 55% in size)
Method in brief: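 Measured as CellTiter-Fluor fluorescence, this readout tracks cytotoxicity in the same wells as the ARE-luciferase screen. HaCaT reporter cells (1,500/well) received compounds after a 5 h pre-incubation and were exposed for 23 h.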

[2] = Nuclear factor erythroid 2-related factor 2/antioxidant responsive element (Nrf2/ARE) small molecule agonists: luciferase reporter gene qHTS assay in human keratinocytes (AID 1919969); note: nearly all actives have a fitted effect of over 35% in size
[3] = molecular target: Gonadotropin-releasing hormone receptor (Homo sapiens) (UniProt P30968); assay: Human gonadotropin-releasing hormone receptor (GnRHR) small molecule agonists, calcium flux assay in GnRHR-HEK293 cells (AID 1920063); note: nearly all actives have a fitted effect of over 35% in size
Method in brief: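 Fluorescence kinetics (480 nm excitation, 540 nm emission; 3 min, 1 s steps) report calcium mobilisation in human GnRHR-HEK293 cells in agonist mode. Dye incubation: 1 h, 37 C.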

[4] = molecular target: KiSS-1 receptor (Homo sapiens) (UniProt Q969F8); assay: Human kisspeptin (KISS1R) small molecule agonists, calcium flux assay in KISS1R-HEK293 cells (AID 1920064; active = well fitted curve in the direction sought with a large enough effect in the repeat runs; an effect the other way counts as inactive or inconclusive)
Method in brief: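 Measures KISS1R agonism through calcium-sensitive dye fluorescence in stably transfected HEK293 cells, read for 3 min after pin-tool compound delivery; 15-point titrations in triplicate.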

[5] = G protein-coupled receptor (GPCR) small molecule agonists, calcium flux assay: HEK293 wild type cell line counter screen (AID 1920065)
Method in brief: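 Readout: fluorescence at 480 nm excitation/540 nm emission, sampled at 1 s intervals for 3 min. Cells had been cultured 18 h, then dye-loaded 1 h at 37 C before compound or ATP addition.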

[6] = p53 small molecule agonists, cell-based qHTS assay with human liver microsomes (AID 1963577);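 note: p53 response element beta-lactamase reporter cells with liver microsomes plus NADPH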
Method in brief: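 Metabolically competent format: test substances, human liver microsomes and NADPH (both 0.5 mg/mL final) incubated with p53RE-bla cells 16 h at 37 C. Beta-lactamase reporter signal then quantified by fluorescence.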

[7] = p53 small molecule agonists, cell-based qHTS assay with rat liver microsomes (AID 1963578)
Method in brief: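 Each plate received p53RE-bla cells, then compound, then rat liver microsomes and NADPH (both 0.5 mg/mL final). Plates were held 16 h at 37 C, and beta-lactamase activity was detected with LiveBLAzer over 2 h.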

[8] = p53 small molecule agonists, cell-based qHTS assay with human liver microsomes: qHTS cell viability counter screen (AID 1963579); note: nearly all actives have a fitted effect of over 45% in size
Method in brief: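 Tox21 library compounds, delivered from DMSO stocks, were tested on p53RE-bla cells together with 0.5 mg/mL human liver microsomes and 0.5 mg/mL NADPH (final) over 16 h at 37 C; CellTiter-Glo luminescence served as the cytotoxicity measure.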

[9] = p53 small molecule agonists, cell-based qHTS assay with rat liver microsomes: qHTS cell viability counter screen (AID 1963580); note: nearly all actives have a fitted effect of over 45% in size
Method in brief: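 Intracellular ATP, by CellTiter-Glo luminescence, defines viability. HCT-116 p53RE-bla cells, 4,000 per well, were compound-treated in the presence of rat liver microsomes and NADPH for 16 h at 37 C.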

[10] = p53 small molecule agonists, cell-based qHTS assay: qHTS cell viability counter screen (AID 1963581); note: nearly all actives have a fitted effect of over 45% in size
Method in brief: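 In the same plates used for the p53 bla reporter, HCT-116 cells given compounds for 16 h at 37 C received CellTiter-Glo; luminescence was recorded 30 min later at room temperature.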

[11] = p53 small molecule agonists, cell-based qHTS assay (AID 1963582; active = well fitted activation curve with a large enough effect in the signal ratio in the repeat runs, not every such curve was filed as active; the % refers to the signal ratio)
Method in brief: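 Compounds are pin-transferred in DMSO onto p53RE-bla cells and incubated 16 h at 37 C. The B/G FRET beta-lactamase substrate is then applied for 2 h at RT and fluorescence recorded.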

[12] = molecular target: 5-hydroxytryptamine receptor 2A (Homo sapiens) (UniProt P28223); assay: 5-hydroxytryptamine receptor 2A (HTR2A) small molecule antagonists, cell-based qHTS assay (AID 1963586); note: nearly all actives have a fitted effect of over 45% in size
Method in brief: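 Antagonist-mode intracellular calcium assay: DOI (4 nM) added after 5 min compound pre-incubation at room temperature to dye-loaded HTR2A-CHO cells. Fluorescence followed for 3 min, sampled every second.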

[13] = molecular target: 5-hydroxytryptamine receptor 2A (Homo sapiens) (UniProt P28223); assay: 5-hydroxytryptamine receptor 2A (HTR2A) small molecule agonists, cell-based qHTS assay (AID 1963587); note: nearly all actives have a fitted effect of over 30% in size
Method in brief: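 Kinetic calcium-flux fluorescence (2 min, 1 sec intervals) after compound addition in agonist mode. HTR2A-CHO cells were cultured 18 h, then dye-loaded 1 h at 37 C.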

[14] = molecular target: Muscarinic acetylcholine receptor M1 (Homo sapiens) (UniProt P11229); assay: Cholinergic receptor muscarinic 1 (CHRM1) small molecule antagonists, cell-based qHTS assay (AID 1963588); note: nearly all actives have a fitted effect of over 40% in size
Method in brief: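 CHRM1-CHO calcium-flux assay, antagonist mode. Cells were seeded 18 h, dye-loaded 1 h at 37 C and given compound for 5 min at RT, then acetylcholine was added at 50nM. FDSS fluorescence was read 3 min; 15 concentrations, three runs.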

[15] = molecular target: Muscarinic acetylcholine receptor M1 (Homo sapiens) (UniProt P11229); assay: Cholinergic receptor muscarinic 1 (CHRM1) small molecule agonists, cell-based qHTS assay (AID 1963589); note: nearly all actives have a fitted effect of over 35% in size
Method in brief: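 Each compound was tested at 15 concentrations across three independent runs on dye-loaded CHO cells stably expressing human CHRM1, reading intracellular calcium fluorescence kinetically at 1 sec intervals.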

[16] = cAMP Responsive Elements (CRE) small molecule agonists, cell-based qHTS assay (AID 1963590)
Method in brief: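 Cell line: CRE-bla HEK 293T; medium DMEM/10% dialyzed FBS/0.1 mM NEAA/1 mM pyruvate/25 mM HEPES; 3 h compound exposure; beta-lactamase FRET readout after 2 h substrate loading at RT.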

[17] = cAMP Responsive Elements (CRE) small molecule antagonists, cell-based qHTS assay (AID 1963591; active = well fitted inhibition curve with a large enough effect in the signal ratio in the repeat runs, not every such curve was filed as active; the % refers to the signal ratio)
Method in brief: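 Inhibition of NKH477-driven (0.25 uM final) CRE-beta-lactamase signal in HEK293T cells, 3 h compound exposure at 37 °C, detected by FRET substrate fluorescence.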

[18] = molecular target: D(2) dopamine receptor (Homo sapiens) (UniProt P14416); assay: Dopamine D2 receptor (DRD2) small molecule agonists, cell-based qHTS assay (AID 1963594); note: nearly all actives have a fitted effect of over 35% in size
Method in brief: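 cAMP accumulation in DRD2-HEK293 cells measured by HTRF after 1 h detection; compounds added 10 min before NKH477 (200nM […]) forskolin-analogue stimulation, 30 min at room temperature, with Ro20-1724 present at 0.1 mM final.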

[19] = molecular target: Beta-2 adrenergic receptor (Homo sapiens) (UniProt P07550); assay: Adrenergic beta2 receptor (ADRB2) small molecule antagonists, cell-based qHTS assay (AID 1963592); note: series mostly up to about 92 µM; nearly all actives have a fitted effect of over 50% in size
Method in brief: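 Cells (CHO, stable ADRB2 overexpression) incubated 18-20hr at 37C; compounds added from DMSO; agonist mix (1nM isoproterenol, 100uM IBMX, 25uM Ro-20-1724) added; 0.5hr RT; d2-cAMP and anti-cAMP-cryptate added; 1hr RT; 665/615 nm read.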

[20] = molecular target: D(2) dopamine receptor (Homo sapiens) (UniProt P14416); assay: Dopamine D2 receptor (DRD2) small molecule antagonists, cell-based qHTS assay (AID 1963595; active = well fitted inhibition curve with a large enough effect in the signal ratio in the repeat runs, with a control signal flat; the % refers to the signal ratio)
Method in brief: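 HEK293 cells stably expressing DRD2, preincubated with 0.1 mM Ro20-1724 and compounds 10 min, were stimulated with 200 nM NKH477 plus 12 nM quinpirole for 30 min at room temperature; cAMP measured by HTRF (665/620 nm).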

Measured: Potency

KiSS-1 receptor (Homo sapiens), sequence (Q969F8 whole entry, looked up): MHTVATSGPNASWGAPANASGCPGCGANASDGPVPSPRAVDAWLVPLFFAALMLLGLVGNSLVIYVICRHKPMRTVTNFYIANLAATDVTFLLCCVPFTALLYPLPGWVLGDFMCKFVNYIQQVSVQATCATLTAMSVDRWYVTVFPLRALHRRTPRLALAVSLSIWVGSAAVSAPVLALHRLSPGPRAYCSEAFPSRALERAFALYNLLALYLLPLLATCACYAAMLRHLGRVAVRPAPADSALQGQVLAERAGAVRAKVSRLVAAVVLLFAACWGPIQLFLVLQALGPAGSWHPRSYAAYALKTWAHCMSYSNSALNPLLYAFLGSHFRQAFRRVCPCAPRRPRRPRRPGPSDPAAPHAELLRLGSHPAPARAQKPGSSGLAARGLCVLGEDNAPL
Beta-2 adrenergic receptor (Homo sapiens), sequence (P07550 whole entry, looked up): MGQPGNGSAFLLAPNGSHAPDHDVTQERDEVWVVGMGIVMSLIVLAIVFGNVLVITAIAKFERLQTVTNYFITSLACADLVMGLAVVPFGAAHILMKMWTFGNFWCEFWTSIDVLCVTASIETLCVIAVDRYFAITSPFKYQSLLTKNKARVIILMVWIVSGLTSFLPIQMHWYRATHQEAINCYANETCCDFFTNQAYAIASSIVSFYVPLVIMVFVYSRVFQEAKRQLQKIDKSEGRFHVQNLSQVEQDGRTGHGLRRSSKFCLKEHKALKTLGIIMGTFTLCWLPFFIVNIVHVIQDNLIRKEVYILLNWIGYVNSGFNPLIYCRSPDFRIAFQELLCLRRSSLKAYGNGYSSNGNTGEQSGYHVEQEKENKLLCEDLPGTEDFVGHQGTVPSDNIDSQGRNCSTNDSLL
D(2) dopamine receptor (Homo sapiens), sequence (P14416 whole entry, looked up): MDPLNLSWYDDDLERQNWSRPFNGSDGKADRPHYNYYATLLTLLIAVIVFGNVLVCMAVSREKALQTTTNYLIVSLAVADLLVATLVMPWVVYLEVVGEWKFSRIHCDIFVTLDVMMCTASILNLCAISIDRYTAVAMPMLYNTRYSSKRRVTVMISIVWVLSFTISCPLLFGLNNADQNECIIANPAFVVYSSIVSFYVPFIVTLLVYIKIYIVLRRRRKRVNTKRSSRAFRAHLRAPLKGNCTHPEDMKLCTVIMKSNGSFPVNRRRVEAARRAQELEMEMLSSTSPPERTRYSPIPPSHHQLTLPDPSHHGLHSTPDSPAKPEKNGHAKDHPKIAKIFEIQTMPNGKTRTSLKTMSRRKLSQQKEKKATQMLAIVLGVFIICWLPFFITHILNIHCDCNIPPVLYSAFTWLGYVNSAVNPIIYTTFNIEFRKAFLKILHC
5-hydroxytryptamine receptor 2A (Homo sapiens), sequence (P28223 whole entry, looked up): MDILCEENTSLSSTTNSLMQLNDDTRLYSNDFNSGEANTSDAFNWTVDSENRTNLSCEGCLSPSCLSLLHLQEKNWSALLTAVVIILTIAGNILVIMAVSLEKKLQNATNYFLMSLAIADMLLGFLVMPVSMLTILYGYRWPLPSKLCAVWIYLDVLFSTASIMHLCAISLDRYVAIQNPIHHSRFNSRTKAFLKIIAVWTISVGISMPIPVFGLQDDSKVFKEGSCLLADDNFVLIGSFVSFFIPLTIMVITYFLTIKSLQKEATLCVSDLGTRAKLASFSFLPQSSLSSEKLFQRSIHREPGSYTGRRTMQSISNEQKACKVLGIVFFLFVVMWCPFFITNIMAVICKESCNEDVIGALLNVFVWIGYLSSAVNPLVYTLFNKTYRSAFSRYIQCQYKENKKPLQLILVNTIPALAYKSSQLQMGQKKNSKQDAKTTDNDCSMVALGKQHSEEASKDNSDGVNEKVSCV
Gonadotropin-releasing hormone receptor (Homo sapiens), sequence (P30968 whole entry, looked up): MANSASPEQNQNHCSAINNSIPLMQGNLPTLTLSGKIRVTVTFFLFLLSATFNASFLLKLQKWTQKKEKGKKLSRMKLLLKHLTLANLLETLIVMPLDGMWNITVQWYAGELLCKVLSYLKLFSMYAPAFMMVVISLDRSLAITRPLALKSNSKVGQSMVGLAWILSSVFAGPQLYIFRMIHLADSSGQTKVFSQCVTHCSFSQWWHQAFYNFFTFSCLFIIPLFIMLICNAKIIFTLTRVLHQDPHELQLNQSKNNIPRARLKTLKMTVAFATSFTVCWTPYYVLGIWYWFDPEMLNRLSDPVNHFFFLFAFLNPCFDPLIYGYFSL
Muscarinic acetylcholine receptor M1 (Homo sapiens), sequence (P11229 whole entry, looked up): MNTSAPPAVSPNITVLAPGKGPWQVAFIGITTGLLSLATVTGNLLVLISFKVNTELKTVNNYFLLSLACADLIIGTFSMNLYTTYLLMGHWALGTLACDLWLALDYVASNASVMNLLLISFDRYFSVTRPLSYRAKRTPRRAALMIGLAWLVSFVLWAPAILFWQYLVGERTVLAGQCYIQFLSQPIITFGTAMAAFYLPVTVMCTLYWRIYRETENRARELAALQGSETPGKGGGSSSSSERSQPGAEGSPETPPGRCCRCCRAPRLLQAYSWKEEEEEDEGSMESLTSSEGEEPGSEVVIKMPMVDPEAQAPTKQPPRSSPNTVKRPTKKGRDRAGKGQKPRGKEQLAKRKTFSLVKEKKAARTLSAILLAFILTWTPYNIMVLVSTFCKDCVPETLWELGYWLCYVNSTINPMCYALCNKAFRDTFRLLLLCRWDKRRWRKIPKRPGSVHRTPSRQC

CC(=O)c1ccc2ccccc2c1
not listed: [18] | [19] | [20]
inactive: all other assays above

O=[N+]([O-])c1ccc(CCO)cc1
not listed: [19] | [20]
inactive: all other assays above

OC1(c2ccc(Cl)cc2)CCNCC1
not listed: [17] | [18] | [20]
inactive: all other assays above

Cc1ccc(S(=O)(=O)O)c(C)c1
not listed: [17]
inactive: all other assays above

C=COCCOCCOCCOC=C
not listed: [15] | [18] | [19]
inactive: all other assays above

C=COCCCC
not listed: [15]
inactive: all other assays above

CC(C)CCCCCOC(=O)CCS
not listed: [15]
inactive: all other assays above

O=C(O)CC(=O)O
not listed: [16]
inactive: all other assays above

CC(=O)c1ccc(O)c(C(N)=O)c1
not listed: [16]
inactive: all other assays above

CCCCC(CC)CCC(CC(C)C)OS(=O)(=O)O (configuration not stated)
not listed: [16]
inactive: all other assays above

NS(=O)(=O)c1ccccc1Cl
not listed: [15] | [18]
inactive: all other assays above

OCC1(CO)COCOC1
not listed: [15]
inactive: all other assays above

CCOC(OCC)C(=O)c1ccccc1
not listed: [15]
inactive: all other assays above

Cc1cc(O)c(Cl)cc1C
not listed: [15]
inactive: all other assays above

CCCc1c2oc(C(=O)O)cc(=O)c2cc2c(=O)cc(C(=O)O)n(CC)c12
not listed: [15]
inactive: all other assays above
